Assay results published in PubChem BioAssay (EPA / NIEHS).
Activity calls are given as the source filed them. Rule for the calls: active = hit-call score of the fitted dose curve at least 0.9, where 1 is the maximum; inactive = score below 0.9.

Legend:
[1] = ATG_CRE_CIS: Attagene CIS-FACTORIAL HepG2 Assay for human cAMP Responsive Element (CRE) binding protein 3 (AID 2282926); details: HepG2 CRE cis-reporter, Attagene multiplexed mRNA; actives raise or lower the signal
Procedure, shortened: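 HepG2 cells transiently transfected with a multiplexed reporter library (CRE-driven unit among them) were dosed for 24 h. Reporter mRNA was quantified by RT-PCR, fluorescent labelling, HpaI digestion and capillary electrophoresis, with bidirectional fitting against DMSO baseline.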

[2] = molecular target: CCAAT/enhancer-binding protein beta (Homo sapiens) (UniProt P17676); experiment: ATG_C_EBP_CIS: Attagene CIS-FACTORIAL HepG2 Assay for human CCAAT/Enhancer Binding Protein (C/EBP) beta (AID 2282927); details: HepG2 Attagene cis-factorial transcription factor reporter; actives raise or lower the signal
Sequence of CCAAT/enhancer-binding protein beta (Homo sapiens) (P17676 whole entry, looked up): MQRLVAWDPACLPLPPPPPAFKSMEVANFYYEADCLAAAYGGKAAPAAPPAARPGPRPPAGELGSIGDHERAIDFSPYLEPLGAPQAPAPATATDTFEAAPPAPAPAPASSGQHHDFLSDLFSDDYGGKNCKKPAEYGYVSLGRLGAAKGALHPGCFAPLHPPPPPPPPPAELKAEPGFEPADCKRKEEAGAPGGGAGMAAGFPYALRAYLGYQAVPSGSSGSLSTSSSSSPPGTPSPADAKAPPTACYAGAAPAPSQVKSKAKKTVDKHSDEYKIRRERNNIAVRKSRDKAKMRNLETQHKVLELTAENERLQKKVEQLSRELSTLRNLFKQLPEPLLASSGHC
Procedure, shortened: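 Endogenous transcription factor activity in human liver HepG2 cells is inferred from induction of a CEBPB-linked reporter mRNA. Exposure lasts 24 h; activity is fitted in both directions relative to DMSO.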

[3] = ATG_CMV_CIS: Attagene CIS-FACTORIAL HepG2 Assay for human CMV (Internal Marker) (AID 2282928); details: HepG2 CMV promoter reporter, transcription factor profiling; actives raise or lower the signal;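 note: endpoint acts as a background internal control marker rather than a target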
Procedure, shortened: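 CMV internal-marker background readout in transiently transfected HepG2 cells bearing cis-regulated reporter units. Reporter mRNA is measured 24 h after dosing by RT-PCR and capillary electrophoresis, with bidirectional fitting against DMSO.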

[4] = molecular target: Aryl hydrocarbon receptor (Homo sapiens) (UniProt P35869); experiment: ATG_Ahr_CIS: Attagene CIS-FACTORIAL HepG2 Assay for human Aryl Hydrocarbon Receptor (Ahr) (AID 2282930); details: HepG2 AhR cis-factorial reporter transcription; actives raise or lower the signal
Sequence of Aryl hydrocarbon receptor (Homo sapiens) (P35869 whole entry, looked up): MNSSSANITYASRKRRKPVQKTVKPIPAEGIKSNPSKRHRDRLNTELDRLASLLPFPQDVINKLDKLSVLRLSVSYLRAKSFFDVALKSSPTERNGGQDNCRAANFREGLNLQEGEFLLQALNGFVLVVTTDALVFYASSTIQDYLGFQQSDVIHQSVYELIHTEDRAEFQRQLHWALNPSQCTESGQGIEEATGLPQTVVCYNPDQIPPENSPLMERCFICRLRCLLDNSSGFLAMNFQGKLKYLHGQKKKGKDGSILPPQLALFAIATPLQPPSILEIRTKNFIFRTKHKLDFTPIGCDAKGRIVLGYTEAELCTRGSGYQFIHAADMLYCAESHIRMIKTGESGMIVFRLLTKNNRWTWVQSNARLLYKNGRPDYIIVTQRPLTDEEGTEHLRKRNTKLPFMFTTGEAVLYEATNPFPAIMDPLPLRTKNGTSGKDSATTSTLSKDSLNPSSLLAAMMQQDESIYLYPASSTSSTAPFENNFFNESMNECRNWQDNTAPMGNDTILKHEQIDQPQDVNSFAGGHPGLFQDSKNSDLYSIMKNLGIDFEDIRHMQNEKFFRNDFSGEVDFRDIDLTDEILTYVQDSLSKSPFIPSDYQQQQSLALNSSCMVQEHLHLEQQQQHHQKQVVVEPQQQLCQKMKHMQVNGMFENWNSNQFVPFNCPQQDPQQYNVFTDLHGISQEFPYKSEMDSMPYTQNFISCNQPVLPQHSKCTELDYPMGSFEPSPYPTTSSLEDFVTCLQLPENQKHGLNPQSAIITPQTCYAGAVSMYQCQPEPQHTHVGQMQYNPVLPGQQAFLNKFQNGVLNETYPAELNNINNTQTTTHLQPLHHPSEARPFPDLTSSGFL
Procedure, shortened: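 Transient MRTU transfection of HepG2 → 24 h compound exposure → total RNA, oligo(dT) RT → PCR, 6-FAM extension, HpaI cut → CE fluorescence. DMSO = baseline; bidirectional curve fit.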

[5] = ATG_AP_1_CIS: Attagene CIS-FACTORIAL HepG2 Assay for human Activator Protein 1 (AP-1) (AID 2282931); details: HepG2 Attagene cis-factorial AP-1 reporter mRNA; actives raise or lower the signal
Procedure, shortened: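 Multiplexed HepG2 reporter assay, 24 h dosing. mRNA induction detected by RT-PCR plus capillary electrophoresis. Activity fitted in both directions against DMSO.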

[6] = ATG_AP_2_CIS: Attagene CIS-FACTORIAL HepG2 Assay for human Activator Protein 2 (AP-2) (AID 2282932); details: HepG2 AP-2 cis-reporter, Attagene transcription factor profiling; actives raise or lower the signal
Procedure, shortened: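 Step one: transient transfection of HepG2 with reporter transcription units. Step two: 24 h chemical exposure. Step three: RNA extraction, RT-PCR, labelled fragment analysis by capillary electrophoresis; DMSO serves as baseline.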

[7] = ATG_BRE_CIS: Attagene CIS-FACTORIAL HepG2 Assay for human Bone Morphogenetic Protein (BMP) Response Element (BRE) (AID 2282933); details: HepG2 BMP response element reporter, Attagene transcription factor profiling; actives raise or lower the signal
Procedure, shortened: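 Gain- or loss-of-signal was derived by bidirectional fitting against DMSO controls. The signal came from reporter mRNA, measured by RT-PCR and capillary electrophoresis, in HepG2 cells transiently carrying multiple reporter units and dosed for 24 h.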

[8] = molecular target: Retinoic acid receptor alpha (Homo sapiens) (UniProt P10276); experiment: ATG_DR5_RAR_CIS: Attagene CIS-FACTORIAL HepG2 Assay for human Retinoic Acid Receptor Alpha (RARE), DR5 submotif (AID 2282934); details: HepG2 Attagene cis-factorial RARE DR5 reporter, mRNA; actives raise or lower the signal;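 for AC50: reporter responds to endogenous RAR alpha beta and gamma in HepG2 not RARA alone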
Sequence of Retinoic acid receptor alpha (Homo sapiens) (P10276 whole entry, looked up): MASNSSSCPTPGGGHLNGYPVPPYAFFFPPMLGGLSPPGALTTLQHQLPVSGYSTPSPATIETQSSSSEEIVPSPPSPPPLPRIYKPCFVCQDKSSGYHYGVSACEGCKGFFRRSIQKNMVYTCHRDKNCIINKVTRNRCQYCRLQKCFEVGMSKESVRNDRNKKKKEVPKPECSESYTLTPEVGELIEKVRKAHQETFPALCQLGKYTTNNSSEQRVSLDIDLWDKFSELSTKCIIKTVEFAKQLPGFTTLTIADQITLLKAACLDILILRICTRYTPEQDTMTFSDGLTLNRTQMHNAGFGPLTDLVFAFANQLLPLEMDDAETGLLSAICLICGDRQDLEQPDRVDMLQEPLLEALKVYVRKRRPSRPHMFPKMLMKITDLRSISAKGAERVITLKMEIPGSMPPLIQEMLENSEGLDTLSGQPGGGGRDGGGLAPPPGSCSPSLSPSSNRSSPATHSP
Procedure, shortened: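 Transient MRTU transfection of HepG2; 24 h compound treatment; TriZol RNA, oligo(dT) RT, PCR, FAM labelling, capillary electrophoresis. Bidirectional fit vs DMSO. Endogenous TF activity at DR5 RARE.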

[9] = molecular target: Transcription factor E2F1 (Homo sapiens) (UniProt Q01094); experiment: ATG_E2F_CIS: Attagene CIS-FACTORIAL HepG2 Assay for human E2F Transcription Factor 1 (AID 2282935); details: HepG2 Attagene cis-reporter, E2F reporter RNA transcripts; actives raise or lower the signal
Sequence of Transcription factor E2F1 (Homo sapiens) (Q01094 whole entry, looked up): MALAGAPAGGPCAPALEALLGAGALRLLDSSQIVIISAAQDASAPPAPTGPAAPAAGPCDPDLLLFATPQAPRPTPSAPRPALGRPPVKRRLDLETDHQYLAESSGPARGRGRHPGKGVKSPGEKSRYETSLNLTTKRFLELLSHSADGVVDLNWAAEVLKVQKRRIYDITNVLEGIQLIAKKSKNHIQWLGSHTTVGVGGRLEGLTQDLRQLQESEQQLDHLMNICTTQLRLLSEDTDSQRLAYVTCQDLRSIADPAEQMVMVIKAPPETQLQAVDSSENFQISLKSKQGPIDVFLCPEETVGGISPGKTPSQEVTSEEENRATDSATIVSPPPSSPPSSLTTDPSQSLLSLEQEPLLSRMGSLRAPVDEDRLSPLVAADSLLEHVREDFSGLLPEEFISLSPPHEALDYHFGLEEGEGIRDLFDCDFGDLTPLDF
Procedure, shortened: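 Total RNA from 24 h-treated, reporter-transfected HepG2 cells undergoes DNase I treatment, oligo(dT) reverse transcription, PCR and 6-FAM primer extension before capillary electrophoresis.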

Measured: AC50

CCOCC(=O)O
inactive: [1] | [2] | [3] | [4] | [5] | [6] | [7] | [8] | [9]

CCCCCCC1(C)CCC(=O)O1 (stereo unspecified)
active: [4] 44.4 µM
inactive: [1] | [2] | [3] | [5] | [6] | [7] | [8]

CCOC(=O)[C@H](C)O
inactive: [1] | [2] | [3] | [4] | [5] | [6] | [7] | [8] | [9]

CC=CC(F)(F)C(F)(F)C(F)(F)F
inactive: [1] | [2] | [3] | [4] | [5] | [6] | [7] | [8]

C=CC(C)(C)C
inactive: [1] | [2] | [3] | [4] | [5] | [7] | [8] | [9]

CO[Si](OC)(OC)c1ccccc1
inactive: [1] | [2] | [3] | [4] | [5] | [6] | [8]

O=C(C(Cl)Cl)N1CCOC12CCCCC2
inactive: [1] | [2] | [3] | [4] | [7] | [8] | [9]
active: [5] 69.1 µM

c1cc(N(CC2CO2)CC2CO2)ccc1OCC1CO1 (stereo unspecified)
active: [1] 12.6 µM | [3] 91.5 µM | [6] 25.8 µM | [8] 83.1 µM
inactive: [2] | [4] | [5] | [7] | [9]

CCOC(=O)CC
inactive: [1] | [2] | [3] | [4] | [5] | [6] | [7] | [8]

CC(=O)[C@@]1(O)CC[C@H]2[C@@H]3C[C@H](C)C4=CC(=O)C=C[C@]4(C)[C@@]3(F)[C@@H](O)C[C@@]21C
active: [8] 100 µM
inactive: [1] | [2] | [3] | [4] | [5] | [6] | [7] | [9]

Cn1c([N+](=O)[O-])cnc1COC(N)=O
inactive: [1] | [2] | [3] | [4] | [5] | [6] | [7] | [8] | [9]

CC(C)(C)c1n[nH]c(=O)n(N)c1=O
inactive: [1] | [2] | [3] | [4] | [5] | [6] | [7] | [8] | [9]

c1ccc(CNCc2ccccc2)cc1
inactive: [1] | [2] | [3] | [4] | [5] | [6] | [8] | [9]

COCCOCCOCCOCCOC
inactive: [1] | [2] | [3] | [4] | [5] | [6] | [7] | [8] | [9]

O=C(O)CCCC[C@@H]1SC[C@@H]2NC(=O)N[C@@H]21
inactive: [1] | [2] | [3] | [4] | [5] | [6] | [7] | [8] | [9]

CCOC(=O)c1ccccc1C(=C1C=C(Br)C(=O)C(Br)=C1)c1cc(Br)c(O)c(Br)c1
active: [1] 25.4 µM | [2] 18.8 µM | [3] 53.7 µM | [4] 26.2 µM | [5] 51.7 µM | [6] 49.9 µM | [7] 109 µM | [8] 21.3 µM
inactive: [9]

c1ccc2c(c1)ccc1ncccc12
inactive: [1] | [2] | [5]
active: [3] 19.2 µM | [4] 7.77 µM | [6] 178 µM | [7] 76.4 µM | [8] 58 µM

CCCCCCCCO[C@@H]1O[C@H](CO)[C@@H](O)[C@H](O)[C@H]1O
inactive: [1] | [2] | [3] | [4] | [5] | [6] | [7] | [8] | [9]

CCCCC(CC)COCC1CO1 (stereo unspecified)
inactive: [1] | [2] | [3] | [4] | [5] | [6] | [7] | [8] | [9]

OCCNCc1ccccc1
inactive: [1] | [2] | [3] | [4] | [5] | [6] | [7] | [8] | [9]
